Source: PubChem
HCMV inh = inhibitors of human cytomegalovirus; HFF cells, HCMV-luciferase reporter, 72 h; stronger effect = lower value; activity change, negative = inhibition, % at 57.5 µM; 410,000 tested, 4.5% active; AID 1259415; in the data active = activity change below about -60%; inconclusive = no clear call, values can overlap the other calls; inactive = above about -39%
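Two-dose cell screen: HFF monolayers treated with compounds and infected with luciferase-expressing HCMV at 1 PFU/cell, 72 h at 37C, then lysed for luciferase measurement.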
HCV inhibitor = inhibitors of hepatitis C virus infection; AID 651820; 340,000 tested, 3.4% active; Potency, µM (series often up to 41.8 µM), inactives show at the highest dose activity change, negative = inhibition, most hits filed as inhibitors; Huh7.5.1 HCVcc-Cre infection, luciferase reporter, 44 h; also: potency is read from the fitted curve at half-maximal effect
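Cells (1,000/well) were plated 4 h before compound, then infected with HCVcc-Cre virus (~0.5 moi). After 44 h further culture, infection was read as luciferase luminescence following a 15 min substrate incubation at room temperature.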
VACV mCherry inh = vaccinia inhibition (mCherry reporter) | Vaccinia virus mCherry reporter infection, fluorescence | Potency, µM (titrated, usually from 36.5 µM), for the others: at the top dose activity change, negative = inhibition, actives largely listed as inhibitors | 310,000 tested, 0.63% active; calls by dose curve; tested in A549 cells; also: potency is read from the fitted curve at half-maximal effect; nearly all actives have a fitted effect of over 35% in size
Sm TGR inh = inhibitors of Schistosoma mansoni thioredoxin glutathione reductase; purified TGR, DTNB reduction, TNB absorbance 405 nm; Q962Y6; 360,000 tested, 3% active; Potency, µM (top dose mostly 114 µM), for inactives: at the highest dose activity change, negative = inhibition, hits mostly inhibitors; also: potency is read from the fitted curve at half-maximal effect; nearly all actives have a fitted effect of over 60% in size
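TGR 20 nM + NADPH 100 uM (dispensed conc.), cpd preinc 15 min RT; start with NADPH (500 uM addition) then DTNB (15 mM addition). Kinetic TNB absorbance, 405 nm filter. Four-parameter Hill fit across titration.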
FMDV inh = antivirals against foot and mouth disease virus; FMDV antiviral cell-based qHTS; Potency, µM (top dose mostly 57.9 µM), for inactives: top-dose activity change, negative = inhibition, usual class: inhibitors; 410,000 tested, 1.2% active; calls by dose curve; tested in HEK293T cells; also: read-out not given here; potency is read from the fitted curve at half-maximal effect; nearly all actives have a fitted effect of over 45% in size
VACV Venus inh = vaccinia inhibition (Venus reporter). 330,000 tested, 0.46% active. Potency, µM (top dose mostly 36.5 µM), for the others: at the highest dose activity change, negative = inhibition, most hits filed as inhibitors. Vaccinia virus Venus reporter expression, fluorescence; calls by dose curve; tested in A549 cells; also: potency is read from the fitted curve at half-maximal effect; nearly all actives have a fitted effect of over 30% in size
* = called active by the depositor; i = inactive; ? = inconclusive; . = no result shown; [ ] = another dose, or the depositor's remark. Shown are actives, neighbours in structure and some others; about 9.3% of the full set was active somewhere. Unless noted, calls follow the shape of the dose curve; as a rule, active = well fitted curve in the direction sought with a large enough effect; inconclusive = small, poorly fitted or top-dose-only effect, or another doubt; inactive = no such curve, though single readings can be large; an effect the other way counts as inactive or inconclusive. % is scaled to controls: 0 for no effect and ±100 for the full control effect.

SMILES	HCMV inh	HCV inhibitor	VACV mCherry inh	Sm TGR inh	FMDV inh	VACV Venus inh
COc1ccc(CCN=Cc2ccc(O)cc2)cc1OC	-11	7%	i	-16%	-5%	2%
CC(C)N1CCc2c(sc(NC(=O)c3cc4cc([N+](=O)[O-])ccc4s3)c2C(N)=O)C1	-95*	?	?	7%	-22%	-10%
CCOC(=O)C(C)Oc1cccc2c(=O)n(CC(=O)NCc3ccc(F)cc3)ccc12 (stereo not given)	-65*	-3%	.	0%	-3%	.
O=c1c2c([nH]c3ccccc13)CCCC2	-10	-2%	.	4%	-23%	-14%
Cc1ccc(-n2nc(C(=O)O)cc2-c2ccccc2Cl)cc1	-38	15%	-22%	0%	-16%	-12%
Cc1cc(Cc2cc(C)c(O)c(CO)c2)cc(CO)c1O	8	-1%	5.6µM*	.	-27%	-26%
OC1CCCN(c2c3c(nc4cc(-c5cccc(Cl)c5)nn24)CCC3)C1 (stereo not given)	2	?	-22%	4%	.	-24%
Cc1cc(C)n2nc(SCC(=O)N/N=C/c3ccc(F)cc3)nc2n1	32	10%	-11%	5%	12%	-13%
O=C(CSc1nnc(-c2n[nH]c3ccccc23)n1-c1ccccc1)Nc1cccc(Cl)c1	-73*	-8%	?	8%	-28%	-26%
O=S(=O)(c1ccc(Cl)cc1)N1CCN=C1SCc1cccc(Cl)c1	-62*	?	-6%	-13%	?	-26%
O=C(O)C1C2C=CC(O2)C1C(=O)Nc1ccc(S(=O)(=O)Nc2ccccc2)cc1 (stereo not given)	-23	-25%	-4%	6.3µM*	24%	-15%
CCc1c(C(=O)NC2CCCc3ccccc32)[nH]c(C)c1C(C)=O (stereo not given)	-83*	5%	.	-13%	22%	.
C[C@H](NC(=O)c1[nH]cnc1C(=O)Nc1cccc(Cl)c1)c1ccccc1	?	-11%	-19%	-3%	-2%	?
COc1ccc(/C=C2\Sc3ccc(C(=O)NC4CC4)cc3N(C)C2=O)cc1OC	-29	?	.	-6%	?	.
Cc1cc(C)n(CC(=O)N2c3ccccc3Sc3ccccc32)n1	46	-10%	-22%	-12%	-7%	-20%
CCN1CCN(C(c2ccc(OC)cc2)c2c(O)cc(C)n(CCOC)c2=O)CC1 (stereo not given)	-12	.	-8%	10µM*	-15%	-10%
CCOC(=O)c1c(NC(=O)C2c3ccccc3Oc3ccccc32)sc(C)c1C	13	.	-4%	-2%	?	-13%
COc1cc2[nH]c(=S)nc(NCCc3ccc(C)cc3)c2cc1OC	3	4%	.	-3%	0%	.
COc1cc(NS(=O)(=O)c2ccc(NC(=O)c3ccc(S(=O)(=O)N4CCCC4)cc3)cc2)ncn1	21	.	.	5%	.	.
COc1ccc(C)cc1Nc1n[n+](-c2ccccc2)c(-c2c(Cl)cccc2Cl)s1	-100*	-24%[8.37 µM]	?	2%	0%	10µM*
CC(=O)N(C(C)=O)n1c(C)nc2sc3c(c2c1=O)CCCC3	?	5%	i	.	-8%	-11%
CC(C)CC(NC(=O)/C(=C/c1ccco1)NC(=O)c1ccc(Br)o1)C(=O)O (stereo not given)	68	4%	.	45µM*	-6%	.
CC(C)Sc1nc2c(c(=O)[nH]c(=O)n2C)n1Cc1ccc(Cl)cc1	8	?	.	-27%	-19%	-12%
Cc1ccc(NC(=O)CCc2nc3cccnc3n2-c2ccccc2)cc1	-23	.	-8%	-7%	-5%	-9%
CC1CCN(S(=O)(=O)c2ccc3c(c2)oc(=O)n3CC(=O)N2CCc3ccccc3C2)CC1	-7	6%	-15%	-12%	-6%	?
SMILES	HCMV inh	HCV inhibitor	VACV mCherry inh	Sm TGR inh	FMDV inh	VACV Venus inh
Cc1ccc(C)c(NC(=S)Nc2cccnc2)c1	-1	5%	-5%	?	-10%	-10%
COCc1ccc(C(=O)NC2CCCc3c2cnn3-c2ccc(C)c(C)c2)o1 (stereo not given)	-77*	?	.	-35%	?	.
Oc1cccc(CN2CCCCC2)c1	.	1%	-7%	-7%	-4%	-6%
COc1cc(OC)cc(C(=O)Nc2cc(-c3nc4ccccc4[nH]3)ccc2C)c1	4	.	?	1%	-5%	?
Cc1ccc(S(=O)(=O)NCc2cccnc2)cc1C	-86*	3%	-4%	-8%	36%	-11%
COc1ccc(NC(=O)Cn2ccc3c(OC)cccc3c2=O)cc1	-7	2%	-5%	-13%	-5%	-7%
CC(=O)N1c2ccc(S(=O)(=O)N3CCCC(C(=O)N4CCC(C)CC4)C3)cc2CC1C (stereo not given)	?	11µM*	-17%	6%	?	?
O=C(c1ccc2c(=O)n(CCc3ccccc3)c(=O)[nH]c2c1)N1CCN(c2ccc(F)cc2)CC1	-38	?	?	7%	11µM*	0%
COc1ccccc1C1C(C#N)=C(N)Oc2cc(C)n(Cc3ccccn3)c(=O)c21 (stereo not given)	-4	13%	.	35µM*	4%	.
CCOc1ccc(N(CC(=O)NC2CC3CCC2C3)S(=O)(=O)c2ccc(C)cc2)cc1 (stereo not given)	5	6.3µM*	.	-6%	-16%	.
COc1ccc(-c2nc(CSCC(=O)N3CCN(c4ccc(OC)cc4)CC3)c(C)o2)cc1	-29	.	-28%	-24%	-24%	?
CCCCc1cc(=O)oc2cc(OCC(=O)N3CCOCC3)ccc12	-81*	-8%	-6%	-2%	-5%	7%
CC(=O)Nc1c([N+](=O)[O-])cc2[nH]c(=O)[nH]c2c1[N+](=O)[O-]	-12	12%	1%	50µM*	-4%	-11%
COc1ccc(S(=O)(=O)N2CCc3ccccc32)cc1C(=O)O	38	2%	.	-28%	-2%	.
O=C(CC1(O)C(=O)N(CCc2ccccc2)c2ccc(Br)cc21)c1ccccc1O (stereo not given)	-77*	.	-8%	-2%	6%	-21%
O=C(Cc1ccccc1)Nc1ccc2oc(-c3cccnc3)nc2c1	41	?	-15%	-4%	30%	-1%
CCCSc1cc(NCCOC(C)=O)c([N+](=O)[O-])c2nonc12	-28	5%	i	-3%	0%	-4%
CCN1C(C(=O)c2ccccc2)=C(OC(=O)c2ccc(Cl)cc2)c2ccccc2S1(=O)=O	-77*	.	-30%	-1%	-2%	-18%
C=CCN(c1ccc(C(=O)NCCN2CCOCC2)cc1)S(C)(=O)=O	29	18%	-11%	3%	-1%	4%
COC(=O)c1cccc(NC2CC(=O)N(c3ccc(OC)c(OC)c3)C2=O)c1 (stereo not given)	2	1%	.	35µM*	7%	.
